The record followed here is the antibiotic and cytotoxicity screens of Wong et al. (2023).

Molecules are shown by their SMILES. The campaign covered roughly 39,000 compounds. About 3,300 (8.5%) were called active. For the sample, actives were picked, then their nearest neighbours and some compounds at random.

The test system of this assay is HepG2. Put plainly: cytotoxicity call (relative viability < 0.9). The following applies: 10 µM.
For the molecule `Cc1ccc(C(=O)C(C)CN2CCCCC2)cc1.Cl` (centres undefined), the cytotoxicity call is “inactive”.

`Cc1ccc(Cc2nc(-c3ccc(Cl)cc3)cs2)cc1`: the cytotoxicity call was “active”.

Consider `Cc1noc(C)c1NC(=O)Nc1ccc2c(c1)C(=O)N([C@@H](C)CO)C[C@H](C)[C@@H](CN(C)S(=O)(=O)c1ccc(Cl)cc1)OCCCC[C@H](C)O2`, for which the cytotoxicity call is “inactive”.

Turning to `C[C@@H]1CN([C@H](C)CO)C(=O)c2cc(NC(=O)Nc3ccc(C(F)(F)F)cc3)ccc2O[C@H]1CN(C)C(=O)Nc1cccc2ccccc12`, the cytotoxicity call was “active”.

For `C[C@@H]1CN([C@H](C)CO)C(=O)c2cc(NC(=O)Nc3cccc4ccccc34)ccc2O[C@H]1CN(C)C(=O)Nc1ccc(F)cc1`, the cytotoxicity call is “inactive”.

Turning to `C[C@@H]1CCCCO[C@@H](CN(C)C(=O)Nc2ccc(C(F)(F)F)cc2)[C@@H](C)CN([C@H](C)CO)C(=O)c2cc(NS(=O)(=O)c3ccccc3)ccc2O1`, the cytotoxicity call is “active”.

For the molecule `CC(C)(C)S(=O)N1Cc2cc(C(=O)N[C@@H]3CCN(Cc4ccccc4)C3)nc(-c3cccc(C#CCC4CCCC4)c3)c2[C@@H]1CCO` (some centres undefined), the cytotoxicity call is “inactive”.

With `C[C@@H]1CN([C@@H](C)CO)C(=O)c2cc(C#Cc3ccncc3)cnc2O[C@H]1CN(C)S(=O)(=O)c1ccccc1F`, the cytotoxicity call is “active”.

For the molecule `C[C@@H]1CCCCO[C@@H](CN(C)C(=O)Nc2ccccc2)[C@@H](C)CN([C@@H](C)CO)C(=O)c2cc(NC(=O)CCC(F)(F)F)ccc2O1`, the cytotoxicity call was “inactive”.

Consider `COc1ccc(S(=O)(=O)Nc2ccc3c(c2)CC(=O)N([C@@H](C)CO)C[C@@H](C)[C@H](CN(C)C)O3)cc1`, for which the cytotoxicity call was “inactive”.

For the molecule `C[C@@H]1CN([C@H](C)CO)C(=O)Cc2cc(NC(=O)C3CC3)ccc2O[C@@H]1CN(C)Cc1ccc(Oc2ccccc2)cc1`, the cytotoxicity call was “active”.

Consider `C[C@H](CO)N1C[C@H](C)[C@@H](CN(C)S(=O)(=O)c2ccc3ccccc3c2)OCc2cnnn2CCCC1=O`, for which the cytotoxicity call is “inactive”.

Consider `C[C@@H]1CN([C@H](C)CO)C(=O)c2cc(NC(=O)c3ccccc3)ccc2O[C@@H](C)CCCCO[C@H]1CN(C)Cc1ccc2c(c1)OCO2`, for which the cytotoxicity call was “active”.

For the molecule `COc1ccc(S(=O)(=O)N(C)C[C@@H]2Oc3ncc(C#CC4(O)CCCC4)cc3C(=O)N([C@@H](C)CO)C[C@@H]2C)cc1`, the cytotoxicity call is “inactive”.

As for `C[C@H]1CN([C@@H](C)CO)C(=O)c2cc(NC(=O)Nc3cccc4ccccc34)ccc2O[C@H]1CN(C)CC1CCCCC1`, the cytotoxicity call was “active”.

For `C[C@@H]1CN([C@H](C)CO)C(=O)c2cc(NS(=O)(=O)c3cn(C)cn3)ccc2O[C@H]1CN(C)Cc1ccc(C(=O)O)cc1`, the cytotoxicity call was “inactive”.

On to `COc1ccc([Si](C)(C)[C@@H]2[C@@H](CCO)O[C@]3(C(=O)N(Cc4ccccc4)c4ccc(N5C(=O)c6ccccc6Oc6ccccc65)cc43)[C@H]2C)cc1`, for which the cytotoxicity call is “inactive”.

In the case of `C[C@H]1CN([C@@H](C)CO)C(=O)c2cc(NS(=O)(=O)c3ccccc3)ccc2O[C@@H]1CN(C)Cc1ccncc1`, the cytotoxicity call was “inactive”.

As for `Cc1noc(C)c1S(=O)(=O)Nc1ccc2c(c1)C(=O)N([C@H](C)CO)C[C@H](C)[C@H](CN(C)S(=O)(=O)c1ccc(Cl)cc1)O2`, the cytotoxicity call is “inactive”.

On to `C[C@@H]1CN([C@H](C)CO)S(=O)(=O)c2ccc(C#CCN(C)C)cc2O[C@H]1CN(C)Cc1ccc(F)cc1`, for which the cytotoxicity call was “active”.

For `Cc1ccc(NC(=O)N(C)C[C@@H]2OCCCC[C@H](C)Oc3ccc(NC(=O)C4CCCCC4)cc3C(=O)N([C@H](C)CO)C[C@@H]2C)cc1`, the cytotoxicity call is “inactive”.

With `C[C@@H]1CCCCO[C@H](CN(C)Cc2ccc(Cl)c(Cl)c2)[C@H](C)CN([C@H](C)CO)C(=O)c2cc(NS(=O)(=O)c3cccs3)ccc2O1`, the cytotoxicity call was “inactive”.

As to `C[C@H]1CCCCO[C@H](CN(C)CC2CC2)[C@@H](C)CN([C@@H](C)CO)C(=O)c2cc(NC(=O)Nc3ccccc3)ccc2O1`, the cytotoxicity call is “inactive”.

As for `C[C@H](CO)N1C[C@H](C)[C@@H](CN(C)Cc2ccc(C(F)(F)F)cc2)Oc2ccc(NC(=O)Nc3ccc(F)cc3)cc2CC1=O`, the cytotoxicity call was “active”.

Consider `COc1ccc(S(=O)(=O)Nc2ccc3c(c2)C(=O)N([C@@H](C)CO)C[C@@H](C)[C@H](CN(C)Cc2ccc(-c4ccccc4)cc2)O3)cc1`, for which the cytotoxicity call was “inactive”.

For `C[C@@H]1CN([C@H](C)CO)C(=O)c2cc(NC(=O)C3CC3)ccc2O[C@H]1CN(C)C(=O)Nc1ccc2c(c1)OCO2`, the cytotoxicity call is “inactive”.

With `COCC(=O)N(C)C[C@@H]1Oc2cc(-c3ccc(C#N)cc3)ccc2S(=O)(=O)N([C@H](C)CO)C[C@@H]1C`, the cytotoxicity call was “inactive”.

`C[C@H]1CCCCO[C@H](CN(C)Cc2ccc3c(c2)OCO3)[C@@H](C)CN([C@@H](C)CO)C(=O)c2cc(NS(=O)(=O)c3ccc(F)cc3)ccc2O1`: the cytotoxicity call was “inactive”.

For `Cc1noc(C)c1NC(=O)Nc1ccc2c(c1)C(=O)N([C@H](C)CO)C[C@H](C)[C@H](CN(C)Cc1ccc(Cl)c(Cl)c1)O2`, the cytotoxicity call is “inactive”.

In the case of `COc1ccc(NC(=O)Nc2cccc3c2O[C@H](CN(C)Cc2ccc(Oc4ccccc4)cc2)[C@@H](C)CN([C@H](C)CO)C3=O)cc1`, the cytotoxicity call was “inactive”.

Turning to `Clc1ccc2c(c1)[C@H]1C=CC[C@@H]1[C@@H](c1ccccc1)N2`, the cytotoxicity call is “inactive”.

As to `COc1ccc(CN(C)C[C@@H]2OCCCC[C@@H](C)Oc3ccc(NC(=O)Nc4ccc(F)cc4)cc3C(=O)N([C@@H](C)CO)C[C@H]2C)cc1`, the cytotoxicity call is “active”.

As for `O=C(N/N=C/[C@H](O)[C@@H](O)[C@H](O)[C@H](O)CO)c1ccccc1O`, the cytotoxicity call is “inactive”.

For the molecule `C[C@@H]1CCCCO[C@H](CN(C)S(=O)(=O)c2cccs2)[C@@H](C)CN([C@H](C)CO)C(=O)c2cc(NC(=O)Cc3ccccc3)ccc2O1`, the cytotoxicity call is “inactive”.

For `Cc1cc(CCC[C@H](CC(=O)NO)C(=O)N[C@H](C(=O)N[C@H](C)c2ccccc2)C(C)(C)C)ccc1-c1ccccc1`, the cytotoxicity call is “active”.

`C[C@H](CO)N1C[C@H](C)[C@@H](CN(C)C(=O)Nc2ccc(F)cc2)OCCCC[C@H](C)Oc2ccc(NC(=O)NC3CCCCC3)cc2C1=O`: the cytotoxicity call is “inactive”.

`O=C1O[C@@H](c2ccccc2)[C@@H](c2ccccc2)N2[C@@H](c3ccccc3OCCO)[C@]3(C(=O)Nc4ccc(C#CC5(O)CCCCCC5)cc43)[C@@H](C(=O)N3CCCCCCC3)[C@H]12`: the cytotoxicity call is “inactive”.

On to `C[C@@H]1CN([C@H](C)CO)S(=O)(=O)c2ccc(C#Cc3ccc(F)cc3)cc2O[C@H]1CN(C)C(=O)CN(C)C`, for which the cytotoxicity call was “active”.

`Cc1ccc2sc(N(CCCN(C)C)C(=O)c3ccc(S(=O)(=O)N(C)Cc4ccccc4)cc3)nc2c1C`: the cytotoxicity call is “active”.
